Bioassay records (PubChem)
CYP2C19 inhib: inhibitors of human CYP2C19; P33261; CYP2C19 Supersomes, luciferin-H EGE luminescence, 30 min; inhibition, % at 5 µM; 96,000 tested, 21% active;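 active means CYP2C19 inhibition above a set limit at 5 µM in the primary screen, cut at about 50% in these data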
D1 mod: allosterically modulates the human D1 dopamine receptor | HEK293 D1, CRE-luciferase, dopamine EC30 potentiation; actives deviate in either direction | 58,000 tested, 5.9% active | B-score at 10 µM | P21728;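 active means luminescence count or its row- and column-corrected plate score outside the 99.7% band of the plate's sample wells, on either side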
CYP2C9 inhib: blocks human cytochrome P450 2C9 | P11712 | CYP2C9 Supersomes, luciferin-H conversion, luminescence | inhibition, % at 5 µM | 96,000 tested, 20% active | AID 777;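 active means blocking of liver enzyme CYP2C9 beyond about 50% at 5 µM, limit read from the data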
Target sequence (P11712 whole entry, looked up): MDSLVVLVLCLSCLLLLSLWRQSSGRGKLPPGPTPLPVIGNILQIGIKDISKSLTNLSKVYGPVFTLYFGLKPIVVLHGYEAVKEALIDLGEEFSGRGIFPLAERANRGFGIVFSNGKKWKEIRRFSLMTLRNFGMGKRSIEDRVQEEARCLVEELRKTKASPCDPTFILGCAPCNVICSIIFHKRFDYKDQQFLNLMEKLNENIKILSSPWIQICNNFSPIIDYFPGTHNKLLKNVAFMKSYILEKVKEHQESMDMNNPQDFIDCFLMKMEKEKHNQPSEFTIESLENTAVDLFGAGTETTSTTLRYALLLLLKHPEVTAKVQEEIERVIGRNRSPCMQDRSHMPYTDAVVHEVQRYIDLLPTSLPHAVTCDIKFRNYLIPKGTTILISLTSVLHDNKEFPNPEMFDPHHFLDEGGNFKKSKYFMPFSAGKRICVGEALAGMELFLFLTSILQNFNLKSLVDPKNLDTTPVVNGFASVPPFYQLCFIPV
hDAT+cocaine: modulates human dopamine transporter uptake under cocaine; Q01959; LLC-PK1 hDAT cells, [14C]-dopamine uptake with cocaine IC80; actives deviate in either direction; 110,000 tested, 1.3% active; B-score at 10 µM; AID 449768;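 active means Z score or B-score, a plate-position-corrected score, falls beyond the plate's 99.7% confidence bounds, in either direction; inactive means both scores lie inside the 99.7% bounds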
CYP2C9 act: increases human cytochrome P450 2C9 activity. P11712. recombinant CYP2C9, luciferin-H conversion, luminescence; stronger effect = higher value; factor 1 = untreated enzyme, 0 = blocked. activation factor at 5 µM. 96,000 tested, 1.4% active. AID 1024;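 active means activation factor of 2 or more for CYP2C9 at a 5 µM dose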
CYP2C19 act: cytochrome P450 2C19 (human) activation. P33261. recombinant CYP2C19, luciferin-H EGE luminescence; stronger effect = higher value; 0 = fully inhibited enzyme, 1 = untreated enzyme. activation factor at 5 µM. 96,000 tested, under 10 active. AID 1025;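 active means activation factor of at least 2 at 5 µM in the primary screen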
Numbers stand for hits; . = inactive; / = not tested or not shown. This is a sample that favours compounds with a hit; in the whole collection about 28% have one here.

SMILES	CYP2C19 inhib	D1 mod	CYP2C9 inhib	hDAT+cocaine	CYP2C9 act	CYP2C19 act
COCC(=O)Nc1ccc(C(C)C)cc1	.	/	.	.	.	.
Cc1ccc(S(=O)(=O)NCCCN2CCOCC2)c(C)c1	64	/	.	.	.	.
Cc1nc(-c2cccnc2)sc1C(N)=O	.	/	.	/	.	.
CCCCN=c1scc(-c2ccc3c(c2)NC(=O)CO3)n1N=C1CCCC1	.	/	.	.	.	.
COc1cc(C(=O)O)ccc1OCc1c(C)noc1C	.	/	.	.	.	.
O=C(NC1CCCC1)C(c1c[nH]c2ccccc12)N(C(=O)Cn1nnc(-c2ccc(Cl)cc2)n1)c1ccccc1 (stereo not given)	.	/	67	.	.	.
CCc1c(O)nc(SCC(=O)Nc2ccc(C)cc2)n(C2CCCCC2)c1=O	.	/	.	.	.	.
CC(C)NC(=O)c1onc(CSc2ccc(Cl)cc2)c1C(=O)NC(C)C	/	/	/	.	/	/
CC(=O)c1c(OC(=O)c2ccccc2)c2ccccc2n1C	.	/	.	.	.	.
COCCn1ccc(O)c(Cc2ccccc2)c1=O	.	/	.	.	.	.
Cc1cc(N2CCN(C(=O)c3ccco3)CC2)n2nc(-c3cccc(F)c3)cc2n1	83	.	88	.	.	.
COc1ccc(S(=O)(=O)NCCSCc2cccs2)cc1	93.7	.	.	.	.	.
O=C(Cn1nc(Cc2ccncc2)c2ccccc2c1=O)N1CCc2ccccc2C1	88	.	80	/	.	.
C/C=C/C=C/C(=O)[C@@H]1[C@@H]([C@]2(C)OC(=O)C(C)=C2O)[C@H]2/C(=C(O)/C=C/C=C/C)C(=O)[C@]1(C)C(=O)C2(C)O (stereo not given in full)	/	/	/	.	/	/
Cc1cccc(OCc2nnc(SCC(=O)N(C(C)C)C(C)C)n2Cc2ccco2)c1C	54	.	.	.	.	.
NC(=O)CSc1ncc(-c2ccccc2)[nH]1	.	.	.	.	.	.
COc1cc(NC(=O)N[C@H](C(=O)O)C(C)C)cc(OC)c1	.	.	.	.	.	.
C=CCNC(=O)c1onc(CSc2ccccc2C)c1C(=O)O	.	/	.	.	.	.
CCNC(=O)COc1cccc2ccccc12	54	/	.	.	.	.
Cc1ccc(NC(=O)c2ccc(CSc3nnnn3C)cc2)cc1	.	/	.	.	.	.
OC1CCN(Cc2cccc(Oc3ccccc3)c2)CC1	.	.	.	.	.	.
COc1cccc(NC(=O)N2CCN(Cc3nc4ccccc4c(=O)[nH]3)CC2)c1	/	.	/	/	/	/
CN(Cc1nc2ccccc2c(=O)[nH]1)CC(O)COCc1ccco1 (stereo not given)	.	/	.	.	.	.
Cc1ccc(OCC(=O)Nc2oc(-c3ccccc3)c(-c3ccccc3)c2C#N)cc1	/	/	/	.	/	/
Cn1c(NCCCO)nc2c(c1=O)C1(CCCCC1)Cc1ccccc1-2	78	.	83	.	.	.
SMILES	CYP2C19 inhib	D1 mod	CYP2C9 inhib	hDAT+cocaine	CYP2C9 act	CYP2C19 act
COc1ccc(C(=O)c2ccc(N3CCN(C4CC(=O)NC4=O)CC3)cc2)cc1F (stereo not given)	.	.	.	.	.	.
Cc1ccc(SC(C)c2nc(-c3ccccc3)no2)cc1 (stereo not given)	90	.	85	.	.	.
COc1cc(NC(=O)CSc2ccc3c(c2)OCCO3)cc(OC)c1OC	.	/	.	.	.	.
O=C1Nc2ccccc2N=C(c2ccccc2)C1N1CCOCC1 (stereo not given)	54.3	.	58.9	.	.	.
CC1CN(C(=O)CSc2nnc(-c3ccncc3)n2-c2ccccc2)CC(C)O1 (stereo not given)	76	.	.	.	.	.
CC1CCCCN1CCNC(=O)c1cc2c(-c3ccccc3F)nn(C)c2s1 (stereo not given)	.	-5.7	.	.	.	.
Cc1noc(C)c1CS(=O)(=O)c1ccc(Br)cc1	98	/	.	/	.	.
COC(=O)Cn1c(C)nc2ccccc21	.	/	.	.	.	.
O=C1C2CC=CCC2C(=O)N1c1cccc(OS(=O)(=O)c2ccc3ccccc3c2)c1 (stereo not given)	.	/	.	.	.	.
CCOc1c(CNCCNC(=O)c2nonc2N)cccc1OC	74	.	.	.	.	.
O=C(CC(c1ccc(F)cc1)c1ccco1)N1CCOCC1 (stereo not given)	74	.	.	/	.	.
Nn1cnnc1SC1CCCCC1NS(=O)(=O)c1ccccc1 (stereo not given)	81	.	.	.	.	.
CCNC(=O)n1nccc1C(C)Oc1cccc(C(F)(F)F)c1 (stereo not given)	56.1	/	.	.	.	.
